Assay outcomes: PubChem BioAssay, National Center for Advancing Translational Sciences (NCATS)
In the library only some 21% were active in any assay of this set; here they are far more common.
CHX counter: Cycloheximide Counterscreen for Small Molecule Inhibitors of Shiga Toxin | cell reporter, cycloheximide protein synthesis inhibition counterscreen | max response, % | 300,000 tested, 12% active; in the data active means max response mostly above about 13%, no sharp cut-off; inactive means mostly below about 14%; further: read at 38.3 µM for the half of the compounds with a filed dose; 0% is about no effect
Pf growth 48h: Primary qHTS for delayed death inhibitors of the malarial parasite plastid, 48 hour incubation. Potency, µM (series often up to 28.7 µM), for inactives: at the highest dose activity change, negative = inhibition, hits mostly inhibitors. AID 504832, 2011. 310,000 tested, 5.9% active. P. falciparum luciferase growth in erythrocytes, 48 h; further: potency means the concentration at half of the fitted maximal effect; on the % scale 0 is the no-effect control and ±100 the full control effect
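Parasite viability was followed by luminescence of a genomically integrated firefly luciferase. Cultures held 0.1% parasitemia at 2% hematocrit (final), incubated under 5% CO2 at 37 C.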
Pf growth 96h: Primary qHTS for delayed death inhibitors of the malarial parasite plastid, 96 hour incubation; P. falciparum luciferase reporter growth, 96 h; Potency, µM (highest dose often 28.7 µM), without a hit: at the highest dose activity change, negative = inhibition, actives largely listed as inhibitors; 320,000 tested, 6.9% active; AID 504834, 2011; further: potency means the concentration at half of the fitted maximal effect; on the % scale 0 is the no-effect control and ±100 the full control effect
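Plates of compound plus infected erythrocytes (2% hematocrit, 0.05% parasitemia final) incubate 96 hours, 37 C, 5% CO2. Detection reagent added; reduced luminescence from the parasites' luciferase reporter flags inhibition.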
Shiga inhibitor: A qHTS for Small Molecule Inhibitors of Shiga Toxin; Vero cells, Shiga toxin protein synthesis inhibition reporter; inhibition, % at 38.7 µM; 290,000 tested, 9.2% active; in the data active means inhibition mostly above about 28%, no sharp cut-off; inactive means mostly below about 43%; further: 0% is about no effect
* = called active by the depositor; i = inactive; ? = inconclusive; . = no result given; + = active, no number; ! = not active in a repeat. Unless noted, the call rests on the fitted dose curve; in most records, active means well fitted inhibition curve with a large enough effect; inconclusive means small, poorly fitted or top-dose-only effect, or another doubt; inactive means no such curve, though single readings can be large or run the other way.

SMILES	CHX counter	Pf growth 48h	Pf growth 96h	Shiga inhibitor
CC[C@@]1(O)C[C@H](O[C@H]2C[C@@H](N(C)C)[C@@H](O[C@H]3C[C@@H](O)[C@@H](O[C@H]4CCC(=O)[C@@H](C)O4)[C@@H](C)O3)[C@@H](C)O2)c2c(cc3c(c2O)C(=O)c2c(O)cccc2C3=O)[C@H]1C(=O)OC	.	0.0849µM*	0.0601µM*	.
COC(=O)c1cc(S(=O)(=O)NCCc2ccccc2)c[nH]1	1.2	-3.1%	28.2%	-0.6
S=C1NC2=C(CCC/C2=C\c2ccccc2)C(c2ccccc2)N1 (stereo not given)	-1.3	-22.4%	?	-1.7
O=C(Cc1c(F)cccc1Cl)Nc1nc2ccccc2s1	38.3*	23.7%	14.0%	113.0*
N#Cc1nc(-c2ccccc2)oc1NCc1ccco1	23.5*	7.9%	28.7%	+
NNC(=O)c1ccc(OCC2CC(c3ccc(Cl)cc3)=NO2)cc1 (stereo not given)	21.8*	8.28µM*	?	40.3*
COc1ccc(C(=O)/C(=C/N(C)C)S(=O)(=O)c2ccccc2)cc1	27.3*	84.3%	138.0%	60.9*
COc1cc2c(cc1OC)C1O[C@](CCCCN3C(=O)c4ccccc4C3=O)(C2)OC2=C1C(=O)OC1(CCCCC1)C2	-2.3	?	?	i
O=C(NNC(=S)NCc1ccc(Cl)cc1)c1ccc2c(c1)OCO2	-3.5	13.7%	?	-4.1
O=C(COC(=O)C1CCCC1)Nc1ncc(Cl)cc1Cl	.	10.0%	30.1%	.
COc1ccc(-c2nc3ccncc3[nH]2)cc1OC	9.4	0.3%	12.8%	-4.4
CCOc1ccc2oc(C(=O)NNC(=O)c3ccccc3O)c(C)c2c1	.	-21.3%	18.4%	.
N#Cc1ccccc1OCC(=O)N1CCN(S(=O)(=O)c2ccc(Cl)cc2)CC1	.	?	10.4µM*	.
O=C(N/N=C/c1ccc(Br)s1)c1c[nH]c2ccccc12	46.0*	10.1%	-26.0%	68.4*
C=CCSC1=NC(=O)/C(=C/c2cccs2)S1	2.7	25.1%	13.1%	22.2
Cc1ccc(S(=O)(=O)N2CCC(C(=O)N/N=C/c3ccncc3)CC2)cc1	-1.2	?	1.7%	-14.6
Cc1ccc(-c2nnn3c2nc(NC(C)C)c2ccccc23)cc1	13.6*	?	15.8%	19.7
N#Cc1ccc(C23CC4(C2)[C@H](CN(Cc2ccc(C(F)(F)F)cc2)[C@@H]4c2ccccc2)C3c2ccc(C(F)(F)F)cc2)cc1 (stereo not given in full)	-3.0	-19.6%	-18.0%	-7.5
COCC(=O)Nc1nc(-c2ccc(-c3ccccc3)cc2)cs1	64.7*	129.8%	11.9%	80.9*
CCCC[C@]12Cc3cc(C#N)ccc3C(O1)c1c(cc(C)n(-c3ccccc3)c1=O)O2	1.2	?	?	i
CCC(C)(C)NC(=O)C(c1ccc(OC)cc1)N(C(=O)CCC(=O)Nc1cc(C)on1)C(C)(C)C (stereo not given)	1.6	?	11.7µM*	-13.3
CCOC(=O)CNC(=S)N(Cc1ccccc1F)C1CCCCC1	10.8	?	212.7%	4.2
CC(C)(C)c1ccc(CN(Cc2ccco2)Cc2nnnn2C2CCCC2)cc1	1.2	9.28µM*	5.22µM*	67.9
CCOC(=O)c1ccc(NC(=O)C(=O)NCc2ccccn2)cc1	16.0	24.8%	19.1%	25.4
CCOC(=O)c1cc(-c2csc(COc3ccccc3)n2)on1	-1.1	37.9%	-11.8%	-4.6
SMILES	CHX counter	Pf growth 48h	Pf growth 96h	Shiga inhibitor
Cc1ccc(NC(=O)CSc2nnnn2C2CCCC2)cc1S(=O)(=O)N1CCOCC1	.	?	8.28µM*	.
COc1ccc(C(CNC(=O)Cc2ccc(-c3ccccc3)cc2)N(C)C)cc1 (stereo not given)	-3.8	?	?	7.2
Cc1nc2oc3ccc(F)cc3c(=O)c2cc1C(=O)NC(C)(C)C	40.9*	59.3%	75.6%	128.0*
O=c1[nH]c(SCCOc2cccc3ccccc23)nc2ccccc12	13.5	-9.9%	2.08µM*	25.4
COc1ccc(-n2nc(C(=O)NCC(=O)NCCCN3CC(C)CC(C)C3)c3ccccc3c2=O)cc1 (stereo not given)	-4.4	-7.7%	?	-7.4
CC1Cc2nc(SCC(=O)Nc3ccc4c(c3)OCO4)n(-c3ccc(F)cc3)c(=O)c2S1 (stereo not given)	-3.6	1.65µM*	3.7µM*	-5.9
CCN(CC)CC(=O)Nc1sc(C)cc1C(=O)c1ccccc1	4.7	3.29µM*	-12.3%	2.7
COc1ccc(NC(=O)c2sc3nc4c(cc3c2N)CN(Cc2ccccc2)CC4)c(OC)c1	-5.3	.	.	-6.1
CCOc1ccc2oc(C(=O)N3CC(C)OC(C)C3)c(C)c2c1 (stereo not given)	24.0*	?	7.38µM*	18.4
COc1ccc(N=Cc2cc(Cc3ccccc3Cl)cc([N+](=O)[O-])c2O)cc1OC	10.8	?	-0.8%	8.8
CC(=O)Oc1c(C)c(C)c2c(c1C)CC[C@@](C)(CCC[C@H](C)CCC[C@H](C)CCCC(C)C)O2	-7.5	-4.6%	5.4%	-4.8
Cc1ccc(C(=O)N/N=C/c2ccc(-c3cccc(Cl)c3)o2)cn1	0.9	-0.2%	47.3%	3.3
O=C(CCc1nc2ccccc2s1)NC1CCOC1=O (stereo not given)	4.8	38.9%	-7.0%	12.7
O=C(CN(Cc1ccccc1F)S(=O)(=O)c1ccc(Cl)cc1)NCCC1=CCCCC1	-2.6	?	11.7µM*	-9.3
CC(=O)c1c(C)[nH]c(C(=O)Nc2cc(C)ccc2C)c1C	-2.6	.	1.7%	-13.8
O=C(Nc1cnc2ccccc2c1)C1COc2ccccc2O1 (stereo not given)	30.5*	21.3%	82.5%	80.3*
O=C(CCc1nnc2ccc(N3CCC4(CC3)OCCO4)nn12)NCc1ccccc1Cl	-9.2	-6.7%	41.1%	3.0
Cn1c(Cc2nc3ccccc3n2C)nc2ccccc21	.	?	30.3%	.
CC(C)n1c(CSCc2ccc(Cl)cc2Cl)n[nH]c1=S	-3.4	?	25.2%	-10.4
Cc1c(NS(=O)(=O)c2cccc(C(=O)Nc3cccc(F)c3)c2)c(=O)n(-c2ccccc2)n1C	.	-14.1%	-9.6%	.
CCN1C(=O)C2(C(C(=O)c3cc4ccccc4o3)=C(O)C(=O)N2CCCN(C)C)c2ccccc21 (stereo not given)	1.6	3.9%	10.7%	16.4
Nc1nc(Nc2ccc(Cl)cc2)nc2ccccc12	30.5*	.	?	26.7
COc1ccc(CNC(=O)c2ccc(C)cc2)cc1	23.8	.	.	39.2*
CN(C(=O)n1cnc2ccccc21)c1ccccc1	-1.6	0.3%	75.3%	6.2
Cc1nn(-c2ccccc2)c(C)c1CN	-1.8	-10.6%	?	-23.6
SMILES	CHX counter	Pf growth 48h	Pf growth 96h	Shiga inhibitor
COc1ccc(/C=C2\SC(=S)N(CCC(=O)NCCc3ccc(O)cc3)C2=O)cc1	-4.4	40.3%	15.5%	-3.7
CCNS(=O)(=O)c1ccc(CCC(=O)NCc2ccc3c(c2)OCO3)cc1	-0.2	-17.7%	0.415µM*	-3.6
CCOC(=O)C1Oc2ccccc2C(c2ccccc2)=C1C(C)=O (stereo not given)	3.8	.	.	i
O=S1(=O)CC2SC(=S)N(Cc3ccccc3)C2C1 (stereo not given)	-4.5	?	30.6%	-6.8
Cc1cc(C)n(CCc2nc(-c3ccc(-c4ccccc4)cc3)cs2)n1	58.3*	171.1%	157.3%	88.2*
Cc1ccc(NC(=O)NCc2ccccn2)cc1	34.6*	93.6%	?	74.7*
Cc1nc(CSc2ccc(Br)cc2)cs1	23.4*	43.1%	57.5%	49.2*
CCOC(=O)CCn1nc(-c2ccccc2)cc1N	35.4*	11.5%	27.8%	39.1*
Cc1ccc(CN2C(=O)C(C)Nc3ncnc(N4CCN(c5ccccn5)CC4)c32)cc1 (stereo not given)	.	11.7µM*	11.7µM*	.
